The list is not random: actives were taken first. Their share in the collection is about 10%.
HPGD block = blocks human HPGD enzyme activity. P15428. purified HPGD, NADH fluorescence kinetic, PGE2 substrate. Potency, µM, usual class: inhibitors. 4.3% of 150,000 active
Target sequence (P15428 whole entry, looked up): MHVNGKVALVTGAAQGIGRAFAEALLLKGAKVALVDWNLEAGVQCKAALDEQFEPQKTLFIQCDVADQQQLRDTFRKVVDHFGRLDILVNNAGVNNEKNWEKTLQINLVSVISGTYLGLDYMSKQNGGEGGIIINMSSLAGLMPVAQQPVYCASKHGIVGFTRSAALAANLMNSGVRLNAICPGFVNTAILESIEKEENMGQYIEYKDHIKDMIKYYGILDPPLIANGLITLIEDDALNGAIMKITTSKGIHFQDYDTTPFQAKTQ
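20 nM HPGD preincubated 15 min at room temperature with compound in 50 mM Tris-HCl pH 8, 0.01% Tween 20. Started with 1 mM NAD+ and 30 uM prostaglandin E2; NADH fluorescence (360/450 nm) read 5 times over 30-s intervals, last minus first.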
Luc counter = blocks Kinase-Glo luciferase, a counter-screen artifact | 0.28% of 200,000 active | Potency, µM (titrated, usually from 38.3 µM), usual class: inhibitors | Kinase-Glo luciferase, ATP luminescence, 8 min | Q27757; active means well fitted inhibition curve with a large enough effect; inconclusive means small, poorly fitted or top-dose-only effect; further: nearly all actives have a fitted effect of over 60% in size
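Recombinant Kinase-Glo luciferase, 10 uM ATP (linear range), luciferin; imidazole pH 7.2 / KCl / MgCl2 / Tween / BSA buffer; 8 min RT; luminescence.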
ALDH1A1 block = blocks purified human ALDH1A1 activity; P00352; Purified ALDH1A1, NADH fluorescence, propionaldehyde substrate; Potency, µM (doses to about 75.3 µM), actives largely listed as inhibitors; 7.3% of 220,000 active; AID 1030
PNC assembly inh = perinucleolar compartment assembly inhibition; activity change (PNC), negative = inhibition, % at 10 µM; PC3M PTB-GFP, PNC prevalence imaging, 16 h; hits give low values; 3.1% of 140,000 active;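 active means readout at or below -70, meaning at least 70% loss of cells showing the perinucleolar compartment, a nuclear body marking cancer cells; inconclusive means readout between -30 and a set limit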
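Compounds are pinned in duplicate onto adhered PC3M cells stably expressing GFP-tagged PTB and incubated 16 h at 37 C. Cells are then fixed, nuclei stained with Hoechst, and PNC-positive cells counted.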
LMNA splice mod = modulators of lamin A splicing | HeLa LMNA splicing GFP/RFP minigene ratio, 48 h | Potency, µM (top dose mostly 46.1 µM), hits mostly inhibitors | 0.01% of 200,000 active | AID 1487; active means well fitted inhibition curve with a large enough effect in the signal ratio, with a control signal flat, not every such curve was filed as active; inconclusive means small, poorly fitted or top-dose-only effect, or effect the other way, or a change in a side signal; the % refers to the signal ratio
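Read-out is the ratio of GFP to DsRed2 object intensity, acquired by 488 nm laser-scanning cytometry on HeLa lamin A-EGFP minigene reporter cells. Compound incubation 48 hrs at 37 °C in Opti-MEM with 2% FBS; DMSO 0.5% final.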
IMPase cell inh = IMPase inhibition in cells; 120,000 tested, under 10 active; P97697; CHO-M1 cells, IP1 accumulation, HTRF TR-FRET ratio; inhibition (IP1 accumulation), % at 46.1 µM; AID 901; active means well fitted curve in the direction sought with a large enough effect in the signal ratio, not every such curve was filed as active; inconclusive means small, poorly fitted or top-dose-only effect, or a change in a side signal; inactive means no such curve, though single readings can be large or run the other way; the % refers to the signal ratio;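 further: cells stimulated with carbachol in lithium chloride buffer; higher means more IMPase inhibition seen as more IP1 and lower FRET ratio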
Target sequence (P97697 whole entry, looked up): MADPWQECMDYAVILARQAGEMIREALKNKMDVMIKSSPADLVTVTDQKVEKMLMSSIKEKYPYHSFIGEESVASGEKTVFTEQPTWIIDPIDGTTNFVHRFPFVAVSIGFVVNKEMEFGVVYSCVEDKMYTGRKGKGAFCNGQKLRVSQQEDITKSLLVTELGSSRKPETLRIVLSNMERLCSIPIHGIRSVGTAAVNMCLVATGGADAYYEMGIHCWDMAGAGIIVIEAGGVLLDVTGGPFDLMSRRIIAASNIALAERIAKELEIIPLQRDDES
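CHO-M1, 2000 cells/well, cultured 16–30 h; cpd up to 46 uM; carbachol (50 uM solution, stimulation buffer w/ 50 mM LiCl, pH 7.4), 30 min 37C; IP-One TR-FRET, 10 min RT; Ex 320/Em 665, 620; Hill-fit AC50.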
Hits are given with their value; n = inactive; u = inconclusive; x = no result given; [ ] = dose if it differs, or a comment. Unless noted, the call rests on the fitted dose curve; in most records, active means well fitted inhibition curve with a large enough effect (not every such curve was filed as active); inconclusive means small, poorly fitted or top-dose-only effect, or another doubt; inactive means no such curve, though single readings can be large or run the other way.

SMILES	HPGD block	Luc counter	ALDH1A1 block	PNC assembly inh	LMNA splice mod	IMPase cell inh
CN(C)c1ncc2nc(-c3cccs3)c(=O)n(C3CC3)c2n1	u	n	u	x	x	x
COC(=O)Cc1ccc(O)c(N)c1	x	n	28µM	x	n	x
C[C@@H]1/C=C\CC(=O)OC[C@H](C)C(=O)N[C@@H](C)C(=O)OC1	x	x	n[13.5 µM]	x	x	x
O=C(CCCSc1nc(-c2ccco2)cc(C(F)(F)F)n1)Nc1ccc2c(c1)OCO2	20µM	n	16µM	n	u	n
Clc1ccccc1-c1nnc2sc(CCc3ccccc3)nn12	8.9µM	n	4µM	n	u	n
CCOc1ccc(NC(=O)CSc2nnc(C3CC3)n2C)cc1	x	n	n	x	x	x
CCCNC(=O)[C@H]1O[C@@H]1C(=O)N[C@H](C(=O)N1CCC[C@H]1C(=O)OC)[C@@H](C)CC	x	x	n	x	x	x
COc1ccc(NC(=O)c2ccc(=O)[nH]c2)cc1S(=O)(=O)N1CCCCC1	n	n	n	n	n	x
CC(=O)N(Cc1cccs1)Cc1cc2ccc(C)c(C)c2nc1Cl	x	n	18µM	x	n	x
COc1cc(/C=C2\C(=O)N(CCC#N)N=C2C)ccc1OCC(=O)Nc1ccccc1	10µM	n	13µM	n	n	x
CCCN1CCOC(CC(=O)Nc2ccc([N+](=O)[O-])cc2)C1=O (centres undefined)	x	n	8.9µM	x	x	x
O=C(CN1CCN(S(=O)(=O)c2ccc(Br)cc2)CC1)Nc1ccc2c(c1)OCCO2	n	n	25.1µM	n	n	n
O=C(Nc1cccc(F)c1)N1CC[C@@]2(CCCN(C(=O)c3ccncc3)C2)C1	n	n	n	x	x	x
O=C(NCCc1ccccc1)c1ccc2c(c1)nc1n2CCOC1	x	x	x	x	n	x
O=C(Nc1cccc(O)c1)c1ccc(Br)cc1	n	n	n	-128	n	n
[O-][n+]1c2c(c3c4non(O)c4ccc31)CCCC2	7.9µM	n	n	n	u	n
CCN1C(=O)C(CC(=O)Nc2ccc(OC)cc2)N(CCc2ccc(OC)cc2)C1=S (centres undefined)	x	n	2.24µM	x	n[9.22 µM]	x
O=C(CSc1nnc(-c2cccnc2)n1C1CCCCC1)NC1CCCC1	22µM	n	n	n	n	n
CCOC(=O)c1c(NC(C)=O)sc2c1CCC(C=O)=C2Sc1ccccc1	35µM	n	5µM	n	n	n
O=C(c1ccncc1)N1CCC[C@@]2(CCN(C(c3ccccc3)c3ccccc3)C2)C1	n	n	n	x	x	x
NC(Cc1cnc[nH]1)C(=O)Nc1ccc2ccccc2c1 (centres undefined)	n	n	n	x	n	x
CC1CN(CC(O)COC(c2ccccc2)c2ccccc2)CC(C)O1 (centres undefined)	n	n	25.1µM	u	n	n
O=C1C2C3C=CC(CC3)C2C(=O)N1/N=C/c1ccc(O)c(O)c1 (centres undefined)	n	n	u	n	u	n
CCOC(=O)C1=C(C)N=C2SC(C)C(=O)N2C1c1cccc(F)c1 (centres undefined)	n	n	n	n	n	n
CC1CCN(C(=S)Nc2ccc3nc4n(c(=O)c3c2)CCCCC4)CC1	12.6µM	n	u	u	u	n
SMILES	HPGD block	Luc counter	ALDH1A1 block	PNC assembly inh	LMNA splice mod	IMPase cell inh
CCCN1CCC(NC(=O)Nc2ccc([N+](=O)[O-])cc2)CC1	x	n	n	x	n	x
O=C1/C(=N\O)Cc2ccccc21	n	n	u	n	n	n
Cc1cccc(N2C(=O)CC(N3CCN(c4cccc(C(F)(F)F)c4)CC3)C2=O)c1 (centres undefined)	n	n	28µM	n	n	n
COc1cc(/C=C2\SC(c3ccccc3)=NC2=O)cc(Cl)c1O	x	u	5µM	x	x	x
CC(Cl)C(=O)c1ccc2c(c1)CCN2C(=O)C1CC1 (centres undefined)	x	n	1.4µM	x	x	x
Cc1cc(NS(=O)(=O)c2ccc(N)cc2)nc(C)n1	x	x	x	x	n	x
Cc1nc2sc3c(c2c(=O)[nH]1)CCCC3	n	n[7.66 µM]	n[13.5 µM]	x	x	x
CCn1cc(/C=N\NC(=O)Cc2ccc(Cl)cc2)cn1	n	n	n	-99	n	x
NCC1OC(n2cnc3c(=O)[nH]c(N)nc32)C(O)C1O (centres undefined)	n	n	n	x	n	x
COc1ccc(-c2n[nH]c(C)c2-c2cnn(-c3ccccc3)c2)c(O)c1C	n	n	n	n	u	n
COc1cc2c(C(=O)N3CCN(Cc4ccc5c(c4)OCO5)CC3)cn(C)c(=O)c2cc1OC	n	n	2.5µM	n	n	n
CCO[Si](CCCN)(OCC)OCC	n	x	n	x	x	x
CC(NC(=O)Nc1ccccc1)C(c1cccs1)N1CCOCC1 (centres undefined)	n	n	n	-121.7	n	n
CCOc1ccc(N2C(=O)C3Sc4[nH]c(=O)sc4C(/C=C/c4ccccc4)C3C2=O)cc1 (centres undefined)	n	n	11.2µM	n	n	n
CCNC(=S)N/N=C(\C)c1ccc2ccccc2c1	x	n	n	x	x	x
CC1CN(c2ccccc2)C(=O)CS1 (centres undefined)	16µM	n	15µM	n	n	n
O=C(COc1ccc(Br)cc1Br)NC1CCCC1	x	n	n	x	x	x
O=C(CSc1nnc(-c2ccccc2)o1)N1CCCc2ccccc21	x	x	x	x	x	n
Cc1ccc(/C=C(\C#N)C(=O)NC(C)C)o1	x	n	u	x	n	x
CCCCCNC(=O)c1ccc2c(=O)n(CCCOCC)c(=S)[nH]c2c1	x	n	n	x	x	x
Cc1nc(-c2cccc(NS(=O)(=O)c3ccccc3)c2)cs1	14µM	n	14µM	n	n	n
CC(C)(C)Sc1ccc(/C=N/O)cc1[N+](=O)[O-]	x	n	22µM	x	n	x
CC(C)(C)OC(=O)N1CCC(c2c(C(=O)N3CCN(C(=O)c4ccco4)CC3)cnn2-c2ccccc2Cl)CC1	x	x	x	x	n	x
COc1ccccc1-n1c(SCC(=O)Nc2ccc3c(c2)OCO3)nc2c(c1=O)SCC2	n	n	20µM	n	n	n[1.84 µM]
Cc1cc(C)n2nc(C(=O)Nc3nccs3)nc2n1	n	n	n	n	n	n
CC(O)/C=C/C1OC(=O)CC1Nc1ccc(C=O)cc1 (centres undefined)	x	x	0.45µM	x	x	x
O=C1CN(C(=O)COc2ccccc2F)c2ccccc2N1	n	n	18µM	n	n	x

Assay outcomes: PubChem BioAssay, National Center for Advancing Translational Sciences (NCATS)
